PubChem BioAssay (Tox21)
Results filed as inconclusive are left out. The source made the active and inactive calls. Unless noted, calls come from the whole dose curve.

Key:
[1] = Nuclear factor erythroid 2-related factor 2/antioxidant responsive element (Nrf2/ARE) small molecule agonists: qHTS cell viability counter screen in human keratinocytes (AID 1919968; active = well fitted curve in the direction sought with a large enough effect in the repeat runs; an effect the other way counts as inactive or inconclusive; note: nearly all actives have a fitted effect of over 55% in size)
Outline: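 HaCaT ARE reporter line, 1,500 cells/well; 5 h settle, 37 C/5% CO2; cpd in DMSO pinned; 23 h exposure; CellTiter-Fluor, 1 h; fluorescence.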

[2] = Nuclear factor erythroid 2-related factor 2/antioxidant responsive element (Nrf2/ARE) small molecule agonists: luciferase reporter gene qHTS assay in human keratinocytes (AID 1919969); note: nearly all actives have a fitted effect of over 35% in size
[3] = molecular target: KiSS-1 receptor (Homo sapiens) (UniProt Q969F8); experiment: Human kisspeptin (KISS1R) small molecule agonists, calcium flux assay in KISS1R-HEK293 cells (AID 1920064; active = well fitted curve in the direction sought with a large enough effect in the repeat runs; an effect the other way counts as inactive or inconclusive)
Outline: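 Stable human KISS1R HEK293 line; 18 h plating, 37 C/5% CO2; calcium dye 1 h 37 C; compound pin transfer; kinetic fluorescence Ex/Em 480/540, 3 min.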

[4] = p53 small molecule agonists, cell-based qHTS assay with human liver microsomes: qHTS cell viability counter screen (AID 1963579); note: nearly all actives have a fitted effect of over 45% in size
Outline: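 Metabolically activated exposure: compounds, human liver microsomes and NADPH (0.5 mg/mL final apiece) were added to p53RE-bla cells seeded 5 h earlier, left 16 h at 37 C, and then assessed for viability by CellTiter-Glo luminescence.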

[5] = p53 small molecule agonists, cell-based qHTS assay with rat liver microsomes: qHTS cell viability counter screen (AID 1963580); note: nearly all actives have a fitted effect of over 45% in size
Outline: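 Viability is assessed in parallel with the p53 reporter read: HCT-116 p53RE-bla cells receive compounds plus rat microsomes and NADPH (0.5 mg/mL final apiece), incubate 16 h at 37 C, and then CellTiter-Glo luminescence is recorded.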

[6] = p53 small molecule agonists, cell-based qHTS assay: qHTS cell viability counter screen (AID 1963581); note: nearly all actives have a fitted effect of over 45% in size
Outline: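 HCT-116 p53RE-bla cells, 4,000/well, plated 5 h before compound pin transfer; 16 h at 37 C; bla substrate 2 h RT; then CellTiter-Glo, 30 min RT, luminescence.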

[7] = molecular target: 5-hydroxytryptamine receptor 2A (Homo sapiens) (UniProt P28223); experiment: 5-hydroxytryptamine receptor 2A (HTR2A) small molecule antagonists, cell-based qHTS assay (AID 1963586); note: nearly all actives have a fitted effect of over 45% in size
Outline: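 Antagonist-mode intracellular calcium assay: DOI (4 nM) added after 5 min compound pre-incubation at room temperature to dye-loaded HTR2A-CHO cells. Fluorescence followed for 3 min, sampled every second.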

[8] = molecular target: 5-hydroxytryptamine receptor 2A (Homo sapiens) (UniProt P28223); experiment: 5-hydroxytryptamine receptor 2A (HTR2A) small molecule agonists, cell-based qHTS assay (AID 1963587); note: nearly all actives have a fitted effect of over 30% in size
Outline: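 CHO cells stably expressing human HTR2A, plated 18 h, loaded with calcium dye 1 h at 37 C. Agonist mode: compounds added and intracellular calcium fluorescence recorded kinetically for 2 min at 1 sec intervals.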

[9] = molecular target: Muscarinic acetylcholine receptor M1 (Homo sapiens) (UniProt P11229); experiment: Cholinergic receptor muscarinic 1 (CHRM1) small molecule antagonists, cell-based qHTS assay (AID 1963588); note: nearly all actives have a fitted effect of over 40% in size
Outline: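 CHRM1-CHO calcium-flux assay, antagonist mode. Cells were seeded 18 h, dye-loaded 1 h at 37 C and given compound for 5 min at RT, then acetylcholine was added at 50nM. FDSS fluorescence was read 3 min; 15 concentrations, three runs.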

[10] = molecular target: Muscarinic acetylcholine receptor M1 (Homo sapiens) (UniProt P11229); experiment: Cholinergic receptor muscarinic 1 (CHRM1) small molecule agonists, cell-based qHTS assay (AID 1963589); note: nearly all actives have a fitted effect of over 35% in size
Outline: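 Human M1 in stable CHO line; 18 h plating, 1 h dye load 37 C; cpd added (agonist mode); Ca2+ fluorescence kinetic read, 1 s intervals; 15 conc, 3 runs.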

[11] = molecular target: Beta-2 adrenergic receptor (Homo sapiens) (UniProt P07550); experiment: Adrenergic beta2 receptor (ADRB2) small molecule antagonists, cell-based qHTS assay (AID 1963592); note: series mostly up to about 92 µM; nearly all actives have a fitted effect of over 50% in size
Outline: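 Cells (CHO, stable ADRB2 overexpression) incubated 18-20hr at 37C; compounds added from DMSO; agonist mix (1nM isoproterenol, 100uM IBMX, 25uM Ro-20-1724) added; 0.5hr RT; d2-cAMP and anti-cAMP-cryptate added; 1hr RT; 665/615 nm read.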

[12] = molecular target: Beta-2 adrenergic receptor (Homo sapiens) (UniProt P07550); experiment: Adrenergic beta2 receptor (ADRB2) small molecule agonists, cell-based qHTS assay (AID 1963593);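 note: CHO cells stably overexpressing human ADRB2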
Outline: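 CHO cells stably over-expressing ADRB2 were plated overnight at 37C, then dosed with compounds plus a stimulation mix containing 100uM IBMX and 25uM Ro-20-1724 for 0.5hr at room temperature. cAMP was measured by HTRF competition, 1hr.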

[13] = molecular target: D(2) dopamine receptor (Homo sapiens) (UniProt P14416); experiment: Dopamine D2 receptor (DRD2) small molecule agonists, cell-based qHTS assay (AID 1963594); note: nearly all actives have a fitted effect of over 35% in size
Outline: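 HEK293 cells stably expressing human DRD2, pre-treated with PDE inhibitor Ro20-1724 (0.1 mM final) and compound 10 min at room temperature, then stimulated with NKH477 (200nM […]) for 30 min. cAMP read by HTRF (665/620 nm).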

[14] = molecular target: D(2) dopamine receptor (Homo sapiens) (UniProt P14416); experiment: Dopamine D2 receptor (DRD2) small molecule antagonists, cell-based qHTS assay (AID 1963595; active = well fitted inhibition curve with a large enough effect in the signal ratio in the repeat runs, with a control signal flat; the % refers to the signal ratio)
Outline: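 HEK293 cells stably expressing DRD2, preincubated with 0.1 mM Ro20-1724 and compounds 10 min, were stimulated with 200 nM NKH477 plus 12 nM quinpirole for 30 min at room temperature; cAMP measured by HTRF (665/620 nm).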

[15] = G protein-coupled receptor (GPCR) small molecule agonists, calcium flux assay: HEK293 wild type cell line counter screen (AID 1920065)
Outline: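 Kinetic fluorescence at Ex/Em 480/540, recorded every second over 3 min, served as the read-out after compound addition. Each compound was tested at 15 concentrations in triplicate on cells pre-loaded with calcium dye for 1 h.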

[16] = cAMP Responsive Elements (CRE) small molecule agonists, cell-based qHTS assay (AID 1963590)
Outline: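 HEK 293T CRE-bla, 2,000 cells/well, 18 h preincubation 37 C/5% CO2; cpds (DMSO) pinned, 3 h; LiveBLAzer B/G FRET substrate, 2 h RT.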

[17] = cAMP Responsive Elements (CRE) small molecule antagonists, cell-based qHTS assay (AID 1963591; active = well fitted inhibition curve with a large enough effect in the signal ratio in the repeat runs, not every such curve was filed as active; the % refers to the signal ratio)
Outline: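 Beta-lactamase reporter read by FRET substrate (LiveBLAzer B/G) after 2 h at room temperature. CRE-bla HEK293T cells had received compound plus 0.25 uM (final) NKH477 for 3 h at 37 °C.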

[18] = p53 small molecule agonists, cell-based qHTS assay with human liver microsomes (AID 1963577);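 note: p53 response element beta-lactamase reporter cells with liver microsomes plus NADPH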
Outline: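 In this qHTS, p53 response-element beta-lactamase cells receive test compound together with a microsome/NADPH activating system (0.5 mg/mL final each) and are incubated 16 h at 37 C before LiveBLAzer fluorescence detection.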

[19] = p53 small molecule agonists, cell-based qHTS assay with rat liver microsomes (AID 1963578)
Outline: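 Agonist mode in p53RE-bla reporter cells, with compounds co-incubated 16 h at 37 C alongside 0.5 mg/mL rat liver microsomes and 0.5 mg/mL NADPH (final), followed by a 2 h LiveBLAzer detection step.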

[20] = p53 small molecule agonists, cell-based qHTS assay (AID 1963582; active = well fitted activation curve with a large enough effect in the signal ratio in the repeat runs, not every such curve was filed as active; the % refers to the signal ratio)
Outline: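 Reporter line: p53RE-bla. Pre-incubation 5 h, 37 C, 5% CO2; compound (DMSO, pin tool) 16 h, 37 C; B/G FRET substrate 2 h RT; fluorescence intensity read.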
% is set by controls: 0 for no effect and ±100 for the full control effect.

Chain of Muscarinic acetylcholine receptor M1 (Homo sapiens) (P11229 whole entry, looked up): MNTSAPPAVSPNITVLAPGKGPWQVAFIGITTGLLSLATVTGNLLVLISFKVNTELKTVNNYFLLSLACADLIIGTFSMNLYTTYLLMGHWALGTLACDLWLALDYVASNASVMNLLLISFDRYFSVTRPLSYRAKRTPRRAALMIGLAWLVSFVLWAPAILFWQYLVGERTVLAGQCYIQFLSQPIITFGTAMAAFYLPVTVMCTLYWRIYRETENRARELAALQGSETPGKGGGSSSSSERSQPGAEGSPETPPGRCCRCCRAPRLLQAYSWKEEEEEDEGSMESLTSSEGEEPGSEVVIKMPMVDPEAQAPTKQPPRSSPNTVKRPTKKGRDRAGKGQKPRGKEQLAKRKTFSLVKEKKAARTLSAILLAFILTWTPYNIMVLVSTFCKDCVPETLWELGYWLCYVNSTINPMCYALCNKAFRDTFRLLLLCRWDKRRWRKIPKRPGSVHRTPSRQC
Chain of D(2) dopamine receptor (Homo sapiens) (P14416 whole entry, looked up): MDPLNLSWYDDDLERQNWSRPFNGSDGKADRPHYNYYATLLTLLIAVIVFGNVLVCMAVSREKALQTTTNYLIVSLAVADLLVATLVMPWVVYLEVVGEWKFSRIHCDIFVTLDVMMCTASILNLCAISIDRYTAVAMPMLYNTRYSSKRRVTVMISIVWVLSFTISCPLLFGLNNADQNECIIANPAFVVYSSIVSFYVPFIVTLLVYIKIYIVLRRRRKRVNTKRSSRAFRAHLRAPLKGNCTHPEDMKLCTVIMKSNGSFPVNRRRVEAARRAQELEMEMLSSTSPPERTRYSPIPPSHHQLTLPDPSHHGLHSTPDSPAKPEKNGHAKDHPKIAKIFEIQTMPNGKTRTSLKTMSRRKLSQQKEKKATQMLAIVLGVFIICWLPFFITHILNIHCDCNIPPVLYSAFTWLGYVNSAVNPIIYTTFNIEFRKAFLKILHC
Chain of Beta-2 adrenergic receptor (Homo sapiens) (P07550 whole entry, looked up): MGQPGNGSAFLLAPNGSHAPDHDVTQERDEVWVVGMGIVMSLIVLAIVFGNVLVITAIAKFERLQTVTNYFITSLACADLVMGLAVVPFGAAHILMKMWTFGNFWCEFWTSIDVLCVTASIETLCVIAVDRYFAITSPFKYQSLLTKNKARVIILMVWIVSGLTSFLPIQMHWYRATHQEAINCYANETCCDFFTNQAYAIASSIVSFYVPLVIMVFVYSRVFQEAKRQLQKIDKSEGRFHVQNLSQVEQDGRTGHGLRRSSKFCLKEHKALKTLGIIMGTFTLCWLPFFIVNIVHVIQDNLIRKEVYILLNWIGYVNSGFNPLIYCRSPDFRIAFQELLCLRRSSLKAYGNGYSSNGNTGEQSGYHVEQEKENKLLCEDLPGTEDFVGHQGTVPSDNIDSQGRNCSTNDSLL
Chain of 5-hydroxytryptamine receptor 2A (Homo sapiens) (P28223 whole entry, looked up): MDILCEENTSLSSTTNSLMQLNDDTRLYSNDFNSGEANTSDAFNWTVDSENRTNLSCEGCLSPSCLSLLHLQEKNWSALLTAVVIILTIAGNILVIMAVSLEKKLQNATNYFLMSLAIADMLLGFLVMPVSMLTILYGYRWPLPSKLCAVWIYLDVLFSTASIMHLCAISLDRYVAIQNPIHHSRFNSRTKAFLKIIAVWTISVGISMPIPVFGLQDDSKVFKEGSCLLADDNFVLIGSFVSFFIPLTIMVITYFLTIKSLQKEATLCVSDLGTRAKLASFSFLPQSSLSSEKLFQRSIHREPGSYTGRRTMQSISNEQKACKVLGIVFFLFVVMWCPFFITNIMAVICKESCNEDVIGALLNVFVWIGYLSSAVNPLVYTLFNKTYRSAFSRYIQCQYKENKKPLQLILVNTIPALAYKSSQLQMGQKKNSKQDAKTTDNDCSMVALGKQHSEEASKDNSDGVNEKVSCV
Chain of KiSS-1 receptor (Homo sapiens) (Q969F8 whole entry, looked up): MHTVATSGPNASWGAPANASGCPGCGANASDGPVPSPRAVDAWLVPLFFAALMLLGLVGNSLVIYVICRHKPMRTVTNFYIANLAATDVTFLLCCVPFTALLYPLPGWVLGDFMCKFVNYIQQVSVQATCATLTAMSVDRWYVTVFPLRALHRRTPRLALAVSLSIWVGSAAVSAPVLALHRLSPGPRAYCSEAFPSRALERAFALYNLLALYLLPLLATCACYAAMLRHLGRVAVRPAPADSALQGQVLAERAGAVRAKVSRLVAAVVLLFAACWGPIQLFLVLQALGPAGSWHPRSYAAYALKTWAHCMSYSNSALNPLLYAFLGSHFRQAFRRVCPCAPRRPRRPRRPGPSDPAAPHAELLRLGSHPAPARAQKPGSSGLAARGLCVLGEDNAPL

COc1cc(C)cc(O)c1
inactive: Potency [1] | Potency [2] | Potency [3] | Potency [4] | Potency [5] | Potency [6] | Potency [7] | Potency [8] | Potency [9] | Potency [10] | Potency [11] | Potency [12] | Potency [13] | Potency [14]

Nc1ccn([C@@H]2O[C@H](CO)[C@@H](O)[C@@H]2O)c(=O)n1
inactive: Potency [1] | Potency [2] | Potency [3] | Potency [15] | Potency [5] | Potency [6] | Potency [16] | Potency [17] | Potency [11] | Potency [14]

OCCc1ccncc1
inactive: Potency [1] | Potency [2] | Potency [3] | Potency [15] | Potency [4] | Potency [5] | Potency [6] | Potency [8] | Potency [9] | Potency [10] | Potency [16] | Potency [17] | Potency [11] | Potency [12] | Potency [13] | Potency [14]

CO/N=C(/C(=O)N[C@@H]1C(=O)N2C(C(=O)O)=C(Cn3nnc(C)n3)CS[C@H]12)c1csc(N)n1
inactive: Potency [1] | Potency [2] | Potency [3] | Potency [15] | Potency [4] | Potency [5] | Potency [6] | Potency [8] | Potency [9] | Potency [10] | Potency [16] | Potency [17] | Potency [11] | Potency [13] | Potency [14]

C[C@H](CCC(=O)O)[C@H]1CC[C@H]2[C@@H]3CC[C@@H]4C[C@H](O)CC[C@]4(C)[C@H]3C[C@H](O)[C@]12C
inactive: Potency [1] | Potency [2] | Potency [3] | Potency [18] | Potency [19] | Potency [4] | Potency [20] | Potency [7] | Potency [8] | Potency [11] | Potency [13] | Potency [14]

CCCCC(CC)COS(=O)(=O)O (configuration not stated)
inactive: Potency [1] | Potency [2] | Potency [3] | Potency [15] | Potency [4] | Potency [5] | Potency [6] | Potency [7] | Potency [8] | Potency [11] | Potency [13] | Potency [14]

NC(N)=NCCN1CCCCCCC1
inactive: activity change, negative = cytotoxicity [1] -3.49% [at 0.349 µM] | activity, positive = activation [2] 3.17% [at 0.349 µM] | activation [3] 0.591% [at 0.29 µM] | activation [15] 0.864% [at 0.217 µM] | activity change, negative = cytotoxicity [4] 14.9% [at 0.249 µM] | activity change, negative = cytotoxicity [5] 0.194% [at 0.249 µM] | activity change, negative = cytotoxicity [6] -15.6% [at 0.249 µM] | activation [16] -1.51% [at 0.349 µM] | activity change, negative = inhibition [17] 0.0219% [at 0.349 µM] | activity change, negative = inhibition [11] 5.36% [at 0.349 µM] | activation [12] 1.36% [at 0.349 µM] | activation [13] -6.8% [at 0.349 µM] | activity change, negative = inhibition [14] -0.0361% [at 0.348 µM]
